Screening data as filed in PubChem BioAssay.
Compounds with a hit are over-represented: about 2.4% of the library has one in this group of screens.
D2 ag-1 – D2 dopamine receptor (human) agonism. P14416. 0.53% of 340,000 active. HEK293 T-REx D2 cells, calcium flux agonist mode. AID 485358. activation, % at 2 µM;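 active = activation over 3 SD above normal in the single-dose calcium agonist read, cut at about 30% in these data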
Target sequence (P14416 whole entry, looked up): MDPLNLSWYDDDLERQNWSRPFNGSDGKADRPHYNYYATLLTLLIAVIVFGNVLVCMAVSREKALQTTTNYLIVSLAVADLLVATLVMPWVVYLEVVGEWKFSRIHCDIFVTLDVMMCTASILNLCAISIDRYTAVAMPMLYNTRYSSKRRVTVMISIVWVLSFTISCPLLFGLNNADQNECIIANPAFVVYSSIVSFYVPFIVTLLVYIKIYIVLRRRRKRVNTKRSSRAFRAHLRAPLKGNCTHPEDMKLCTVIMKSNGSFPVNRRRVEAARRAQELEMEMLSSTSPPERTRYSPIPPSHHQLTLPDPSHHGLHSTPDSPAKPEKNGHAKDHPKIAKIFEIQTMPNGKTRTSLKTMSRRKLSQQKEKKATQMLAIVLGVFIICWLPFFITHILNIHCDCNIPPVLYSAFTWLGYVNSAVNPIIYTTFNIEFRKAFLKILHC
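HEK293 Trex D2 cells, tetracycline-induced, o/n 30 C 5% CO2; no-wash Ca dye, RT 30–90 min; 10-cycle baseline, 23 nl cpd added, kinetic Ca read 180 s; agonist hits = positive Ca response.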
D2 antagonist – antagonists of human D2 dopamine receptor. P14416. HEK293 TREx D2 cells, calcium flux, dopamine EC80. inhibition, % at 10 µM. 2% of 340,000 active. AID 485344; in the data active = inhibition above about 30%; inactive = below that, where a call was filed
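Tetracycline-induced HEK293 T-REx cells expressing D2 force-coupled to calcium signalling were dye-loaded, exposed to compound for 180 s, then challenged with an EC80 of dopamine; calcium flux was followed kinetically for a further 180 s.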
D2 PAM-1 – positive allosteric modulators of human D2 dopamine receptor. P14416. 0.34% of 340,000 active. AID 485347. potentiation, % at 10 µM. HEK293 T-REx D2, calcium flux, EC20 dopamine potentiation;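 active = potentiation over 3 SD above the plate norm, cut at about 30% in these data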
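Tetracycline-induced Hek293 Trex D2 cells, force-coupled to calcium, loaded with no-wash calcium dye. Compound added with 180 s kinetic read for agonism, then EC20 dopamine and a further 180 s read for potentiation.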
D2 ag-2 – human D2 receptor agonism in beta-arrestin assay; P14416; DiscoveRx PathHunter D2 beta-arrestin, luminescence, 90 min; 100% = 57 uM dopamine signal; activation, % (no concentration beside the values); 0.084% of 360,000 active; AID 624465; in the data active = activation above about 40%; inconclusive = between about 15% and that limit
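Agonist mode: compounds alone added to overnight-plated D2 PathHunter cells for 90 min at 37 C, with 57 uM final dopamine (EC100) defining full response. Beta-arrestin recruitment detected by chemiluminescent reagent, read after 1 h at ambient temperature.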
D2 PAM-2 – positive allosteric modulators of human D2 dopamine receptor | potentiation, % (no concentration beside the values) | AID 624464 | P14416 | DiscoveRx D2 beta-arrestin cells, luminescence, 90 min; 100% = 57 uM dopamine signal | 0.23% of 360,000 active; in the data active = potentiation above about 50%; inconclusive = mostly about 30% to 49%
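PathHunter D2 cells, attached overnight at 37 deg C, received compound in DMSO plus dopamine at EC20 (50 nM final) for 90 min at 37 deg C. Beta-arrestin recruitment was read as luminescence after 1 h with detection reagent at ambient temperature.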
D3 arrestin ag – D3 receptor agonism confirmed, beta-arrestin readout; shares compounds with D2 ag-1; DiscoveRx D3 beta-arrestin cells, luminescence, 90 min; Potency, µM (series often up to 76.9 µM), most hits filed as activators; 4% of 2,300 active; AID 720506; also: nearly all actives have a fitted effect of over 70% in size
D2 ag-3 – counter-screen for D3 agonists: human D2 dopamine receptor agonism. shares compounds with D2 ag-1. DiscoveRx PathHunter D2 beta-arrestin, luminescence, 90 min; response scale: percent relative to full dopamine signal. Potency, µM (series often up to 76.9 µM), hits mostly activators. 5.9% of 2,300 active. AID 720507; also: nearly all actives have a fitted effect of over 70% in size
Large screens that a line does not name were inactive (follow-up assays come after a bar, where shown). Unless noted, calls follow the shape of the dose curve; as a rule, active = well fitted activation curve with a large enough effect; inconclusive = small, poorly fitted or top-dose-only effect; inactive = flat fitted curve, though single readings scatter.

Cc1c(C)c2ccc(OC(C)C(=O)N3C[C@H]4C[C@@H](C3)c3cccc(=O)n3C4)c(C)c2oc1=O (some centres not stated)	none
CCCCCCCCC(=O)NCCOc1ccc(OC)cc1	none
O=C(O)C1CC(=O)n2c(nc3ccccc32)S1 (configuration not stated)	none
O=C(CCN1CCN(c2ccccc2)CC1)N/N=C/c1ccc([N+](=O)[O-])o1	D2 ag-1 86, D2 antagonist 70, D2 ag-2 inconclusive | D3 arrestin ag inactive | D2 ag-3 11µM
COc1ccc(CN2CCN(C(=O)c3ccco3)CC2)cc1OCc1ccccc1	D2 ag-1 82.8, D2 antagonist 70.8, D2 ag-2 inconclusive | D3 arrestin ag inconclusive | D2 ag-3 17.8µM
COc1ccccc1CNC(=O)C1CCN(Cc2nc(-c3ccc(OC)c(OC)c3)oc2C)CC1	none (no result: D2 antagonist, D2 ag-2, D2 PAM-2)
Cc1cc(Nc2cc(Cl)ccc2C)n2nc(Cc3ccccc3)nc2n1	none (no result: D2 antagonist, D2 ag-2, D2 PAM-2)
CN(CCOC(=O)c1cccc(Br)c1)C(C)(C)C	D2 ag-1 71, D2 antagonist 31 | D3 arrestin ag inactive | D2 ag-3 inactive
O=C(NCc1ccc(F)cc1)c1cnc(N2CCOCC2)c2ccccc12	none (no result: D2 ag-1, D2 antagonist, D2 ag-2, D2 PAM-2)
CN1CCN(c2oc(/C=C/c3ccc(F)cc3)nc2C#N)CC1	none (no result: D2 antagonist, D2 ag-2, D2 PAM-2)
COc1ccc(C(=O)N2CCC(N3CCN(c4ccccc4)CC3)CC2)cc1OC	D2 ag-1 41 | D3 arrestin ag inactive | D2 ag-3 inactive
CCOc1ccc(-n2c(C)nc3cc(C(=O)NC4CCCC4)ccc32)cc1	none (no result: D2 antagonist, D2 ag-2, D2 PAM-2)
CC(=NCCc1c(C)[nH]c2ccc(OC(F)(F)F)cc12)C1=C(O)CC(c2ccccc2)CC1=O (configuration not stated)	none | D3 arrestin ag inactive | D2 ag-3 inactive
Cn1c(=O)[nH]c(=O)c2c1nc(N1CCN(CCO)CC1)n2Cc1ccccc1Cl	D2 antagonist 30.0 | D3 arrestin ag inactive | D2 ag-3 inactive
Cc1ccc(Cn2cc(S(=O)(=O)c3cccc(C)c3)c(=O)c3cc(F)c(N4CCOCC4)cc32)cc1	none (no result: D2 antagonist, D2 ag-2, D2 PAM-2)
Cc1cccc(N/C=C/C(=O)c2cccs2)c1C	none
O=C(c1sccc1Cl)N1CCN(Cc2ccc3c(c2)OCO3)CC1	D2 ag-1 49.7, D2 antagonist 66.6 | D3 arrestin ag inactive | D2 ag-3 inactive
CCN(CC)C(=O)Cn1ncc2c([nH]c3ccc(C)cc32)c1=O	none (no result: D2 ag-1, D2 antagonist, D2 ag-2, D2 PAM-2)
CCOC(=O)c1nc(NCc2ccc(Cl)cc2)c2c(C)noc2n1	none (no result: D2 antagonist, D2 ag-2, D2 PAM-2)
O=C(Nc1cccc(Cl)c1)c1ccc(F)c(S(=O)(=O)NCc2ccc3c(c2)OCO3)c1	none | D3 arrestin ag inactive | D2 ag-3 inactive
CC1=C(c2ccc(C)cc2)S(=O)(=O)NC1=NCc1cccc(F)c1	none (no result: D2 antagonist, D2 ag-2, D2 PAM-2)
CCCN1CCC(=O)N(CCSc2ccccc2)CC1	none
O=C(CCC1CCCC1)N1CCC(N2CCN(c3ccccc3)CC2)CC1	D2 ag-1 53, D2 antagonist 77 | D3 arrestin ag inactive | D2 ag-3 inactive
CCCSCCCNC(=O)C1CCN(C(=O)c2cnn(-c3ccccc3)c2-n2cccc2)CC1	none (no result: D2 antagonist, D2 ag-2, D2 PAM-2)
Cc1ccc(C)c(CS(=O)(=O)c2cn(CC(=O)N(C(C)C)C(C)C)c3ccccc23)c1	none (no result: D2 antagonist, D2 ag-2, D2 PAM-2)
Cc1ccc2[nH]c(=O)c(CN(C(=O)c3cccc([N+](=O)[O-])c3)C(C)C)cc2c1	D2 ag-1 49.6 | D3 arrestin ag inactive | D2 ag-3 inactive
CCOC(=O)c1ccc2ncc3c(-c4ccccc4)nn(-c4ccc(F)c(Cl)c4)c3c2c1	none (no result: D2 antagonist, D2 ag-2, D2 PAM-2)
Cc1cccc(Nc2nc(N)nc(CN3CCN(c4ccccc4)CC3)n2)c1	D2 ag-1 70.6, D2 antagonist 50.8, D2 ag-2 inconclusive, D2 PAM-2 inconclusive | D3 arrestin ag inactive | D2 ag-3 inconclusive
Cc1cc(C(=O)COC(=O)c2ccc[nH]c2=O)c(C)n1C	none
OCCN1CCN(c2nc(NCc3ccco3)c3ccccc3n2)CC1	none
COc1ccccc1Nc1nc(N)nc(CN2CCN(c3ccccc3)CC2)n1	D2 ag-1 52.3, D2 antagonist 43.6 | D3 arrestin ag inactive | D2 ag-3 inactive
CSCCC(NC(=O)c1ccccc1)C(=O)NCCCSc1ccccc1 (configuration not stated)	none | D3 arrestin ag inactive | D2 ag-3 inactive
c1ccc(N2CCN(C3CC4CCC3C4)CC2)cc1 (configuration not stated)	D2 ag-1 54, D2 antagonist 87 | D3 arrestin ag inactive | D2 ag-3 inactive
CC1CCN(c2oc(-c3ccc(F)cc3)nc2C#N)CC1	none
O=C(CCN1CCN(c2ccccc2)CC1)NNC(=O)Cc1ccc(Br)cc1	D2 ag-1 77, D2 antagonist 70 | D3 arrestin ag inactive | D2 ag-3 inactive
CC(CCc1ccccc1)NC(=O)CN1CCN(Cc2ccccc2)C1=O (configuration not stated)	none
CCOC(=O)C1CCN(Cc2cnc(Oc3ccc(N)cc3)s2)CC1	D2 ag-1 76, D2 antagonist 67, D2 ag-2 inconclusive | D3 arrestin ag inactive | D2 ag-3 inconclusive
CCCN(CCC)CCCNC(=S)Nc1ccc2nc(N3CCN(CC)CC3)cc(C)c2c1	none | D3 arrestin ag inactive | D2 ag-3 inactive
O=C(c1ccco1)N1CCN(Cc2nc(-c3cccs3)no2)CC1	none | D3 arrestin ag inactive | D2 ag-3 inactive
Cc1oc2ccc(O)cc2c1C(=O)c1ccc(Cl)cc1	none
CCOC(=O)C1(C)CCCN(C(=O)c2cc(C)oc2C)C1 (configuration not stated)	none (no result: D2 ag-1, D2 antagonist, D2 PAM-1)
Clc1cccc(-n2ncc3c(NCCC4=CCCCC4)ncnc32)c1	none (no result: D2 antagonist, D2 ag-2, D2 PAM-2)
O=C(c1oc(=O)c2ccccc2c1-c1ccccc1)N1CCC(O)CC1	none | D3 arrestin ag inactive | D2 ag-3 inactive
